Consider seven compounds from ChEMBL document CHEMBL1961873, “Compounds: GSK PKIS; Assays: Nanosyn kinase panel” (2012).

For experiment [1], the target named is RAC-alpha serine/threonine-protein kinase (Homo sapiens) (UniProt P31749). To be noted: at 0.1 µM.
For experiment [2] the target is unchanged. To be noted: at 1 µM.
The target in experiment [3] is RAC-beta serine/threonine-protein kinase (Homo sapiens) (UniProt P31751). The note with it: at 0.1 µM.
The target is the same in experiment [4]. The note with it: at 1 µM.
The target of experiment [5] is RAC-gamma serine/threonine-protein kinase (Homo sapiens) (UniProt Q9Y243). To be noted: at 0.1 µM.
Chain of RAC-gamma serine/threonine-protein kinase (Homo sapiens) (Q9Y243 whole entry): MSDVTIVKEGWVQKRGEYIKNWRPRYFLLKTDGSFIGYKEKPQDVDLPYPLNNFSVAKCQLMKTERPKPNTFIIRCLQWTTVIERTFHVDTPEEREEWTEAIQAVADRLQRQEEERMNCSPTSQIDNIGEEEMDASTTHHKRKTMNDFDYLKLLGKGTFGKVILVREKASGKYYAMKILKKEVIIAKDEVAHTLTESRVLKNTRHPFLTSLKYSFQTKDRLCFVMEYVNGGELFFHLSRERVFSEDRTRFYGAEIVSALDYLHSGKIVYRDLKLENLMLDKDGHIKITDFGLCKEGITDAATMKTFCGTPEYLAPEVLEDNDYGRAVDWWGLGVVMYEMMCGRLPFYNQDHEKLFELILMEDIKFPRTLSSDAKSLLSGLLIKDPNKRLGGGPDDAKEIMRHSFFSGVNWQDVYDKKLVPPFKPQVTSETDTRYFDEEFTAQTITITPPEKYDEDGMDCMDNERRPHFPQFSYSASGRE
Experiment [6] shares this target. To be noted: at 1 µM.
Experiment [7] has as its target G protein-coupled receptor kinase 6 (Homo sapiens) (UniProt P43250). The note with it: at 0.1 µM.
Experiment [8] shares this target. To be noted: at 1 µM.
Experiment [9] addresses T1, Rhodopsin kinase GRK7 (Homo sapiens) (UniProt Q8WTQ7).
T1 sequence (whole entry): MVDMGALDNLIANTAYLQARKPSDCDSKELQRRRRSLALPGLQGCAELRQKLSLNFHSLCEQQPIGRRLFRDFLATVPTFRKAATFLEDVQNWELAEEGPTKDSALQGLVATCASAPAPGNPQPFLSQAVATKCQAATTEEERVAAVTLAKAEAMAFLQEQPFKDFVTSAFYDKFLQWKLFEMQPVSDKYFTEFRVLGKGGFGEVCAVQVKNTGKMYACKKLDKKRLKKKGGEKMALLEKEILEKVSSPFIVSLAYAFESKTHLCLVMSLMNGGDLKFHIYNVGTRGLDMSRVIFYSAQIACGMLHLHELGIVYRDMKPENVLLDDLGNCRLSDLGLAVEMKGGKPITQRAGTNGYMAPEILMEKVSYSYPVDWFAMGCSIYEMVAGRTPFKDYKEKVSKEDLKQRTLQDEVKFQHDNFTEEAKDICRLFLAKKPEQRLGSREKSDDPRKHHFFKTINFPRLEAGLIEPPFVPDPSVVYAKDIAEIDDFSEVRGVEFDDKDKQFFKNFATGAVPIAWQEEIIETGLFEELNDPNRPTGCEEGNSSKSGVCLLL
The note with it: at 0.1 µM.

The target of experiment [10] is T1, Rhodopsin kinase GRK7 (Homo sapiens). To be noted: at 1 µM.
For experiment [11], the target named is Serine/threonine-protein kinase MRCK alpha (Homo sapiens) (UniProt Q5VT25). The note with it: at 0.1 µM.
Chain of Serine/threonine-protein kinase MRCK alpha (Homo sapiens) (Q5VT25 whole entry): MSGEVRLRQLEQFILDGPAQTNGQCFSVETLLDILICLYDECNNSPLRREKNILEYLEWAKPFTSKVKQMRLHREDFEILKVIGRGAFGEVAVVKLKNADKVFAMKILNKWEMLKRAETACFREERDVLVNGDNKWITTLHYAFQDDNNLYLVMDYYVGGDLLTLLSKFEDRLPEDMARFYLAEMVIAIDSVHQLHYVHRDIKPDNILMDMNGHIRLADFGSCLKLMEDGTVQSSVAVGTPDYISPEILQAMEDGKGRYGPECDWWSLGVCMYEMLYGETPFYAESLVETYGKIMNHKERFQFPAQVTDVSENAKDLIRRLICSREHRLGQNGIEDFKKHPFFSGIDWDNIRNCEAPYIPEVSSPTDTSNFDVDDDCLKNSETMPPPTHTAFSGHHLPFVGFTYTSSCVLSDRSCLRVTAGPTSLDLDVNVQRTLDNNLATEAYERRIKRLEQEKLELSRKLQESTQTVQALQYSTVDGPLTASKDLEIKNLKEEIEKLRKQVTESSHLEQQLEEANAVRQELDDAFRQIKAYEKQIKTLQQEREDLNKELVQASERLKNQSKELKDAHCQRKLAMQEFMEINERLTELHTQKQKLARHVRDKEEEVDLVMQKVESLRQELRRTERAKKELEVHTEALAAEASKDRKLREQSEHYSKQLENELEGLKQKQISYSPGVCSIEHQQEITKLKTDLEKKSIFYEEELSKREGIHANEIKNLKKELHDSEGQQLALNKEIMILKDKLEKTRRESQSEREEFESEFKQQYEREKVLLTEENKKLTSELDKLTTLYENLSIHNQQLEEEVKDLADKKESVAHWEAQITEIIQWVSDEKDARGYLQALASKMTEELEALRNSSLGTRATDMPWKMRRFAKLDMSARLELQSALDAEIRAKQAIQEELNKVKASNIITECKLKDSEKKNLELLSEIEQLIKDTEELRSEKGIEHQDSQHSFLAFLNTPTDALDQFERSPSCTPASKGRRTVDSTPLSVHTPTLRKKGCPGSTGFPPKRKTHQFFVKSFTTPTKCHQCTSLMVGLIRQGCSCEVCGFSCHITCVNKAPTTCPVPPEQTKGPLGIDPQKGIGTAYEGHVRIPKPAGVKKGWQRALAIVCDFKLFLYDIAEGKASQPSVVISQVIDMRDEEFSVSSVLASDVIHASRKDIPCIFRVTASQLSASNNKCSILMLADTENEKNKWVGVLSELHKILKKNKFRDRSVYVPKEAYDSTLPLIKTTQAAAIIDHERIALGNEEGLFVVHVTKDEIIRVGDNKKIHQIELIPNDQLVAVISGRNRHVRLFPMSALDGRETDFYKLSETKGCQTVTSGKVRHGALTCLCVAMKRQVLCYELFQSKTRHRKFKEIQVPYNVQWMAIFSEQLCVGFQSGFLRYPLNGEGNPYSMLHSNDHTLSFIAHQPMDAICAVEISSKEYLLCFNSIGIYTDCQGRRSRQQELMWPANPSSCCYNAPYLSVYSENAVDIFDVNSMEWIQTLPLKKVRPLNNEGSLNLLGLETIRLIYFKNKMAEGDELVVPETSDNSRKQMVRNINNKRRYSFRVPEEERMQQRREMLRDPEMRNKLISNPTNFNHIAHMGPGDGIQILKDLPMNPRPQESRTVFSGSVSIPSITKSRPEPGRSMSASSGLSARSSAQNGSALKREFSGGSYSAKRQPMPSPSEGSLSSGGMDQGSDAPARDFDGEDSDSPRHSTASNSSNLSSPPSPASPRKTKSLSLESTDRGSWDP
Experiment [12] has the same target. To be noted: at 1 µM.
Experiment [13] addresses Serine/threonine-protein kinase MRCK beta (Homo sapiens) (UniProt Q9Y5S2). The note with it: at 0.1 µM.
For experiment [14] the target is unchanged. The note with it: at 1 µM.
In experiment [15] the target is Ribosomal protein S6 kinase alpha-5 (Homo sapiens) (UniProt O75582). To be noted: at 0.1 µM.
Chain of Ribosomal protein S6 kinase alpha-5 (Homo sapiens) (O75582 whole entry, looked up): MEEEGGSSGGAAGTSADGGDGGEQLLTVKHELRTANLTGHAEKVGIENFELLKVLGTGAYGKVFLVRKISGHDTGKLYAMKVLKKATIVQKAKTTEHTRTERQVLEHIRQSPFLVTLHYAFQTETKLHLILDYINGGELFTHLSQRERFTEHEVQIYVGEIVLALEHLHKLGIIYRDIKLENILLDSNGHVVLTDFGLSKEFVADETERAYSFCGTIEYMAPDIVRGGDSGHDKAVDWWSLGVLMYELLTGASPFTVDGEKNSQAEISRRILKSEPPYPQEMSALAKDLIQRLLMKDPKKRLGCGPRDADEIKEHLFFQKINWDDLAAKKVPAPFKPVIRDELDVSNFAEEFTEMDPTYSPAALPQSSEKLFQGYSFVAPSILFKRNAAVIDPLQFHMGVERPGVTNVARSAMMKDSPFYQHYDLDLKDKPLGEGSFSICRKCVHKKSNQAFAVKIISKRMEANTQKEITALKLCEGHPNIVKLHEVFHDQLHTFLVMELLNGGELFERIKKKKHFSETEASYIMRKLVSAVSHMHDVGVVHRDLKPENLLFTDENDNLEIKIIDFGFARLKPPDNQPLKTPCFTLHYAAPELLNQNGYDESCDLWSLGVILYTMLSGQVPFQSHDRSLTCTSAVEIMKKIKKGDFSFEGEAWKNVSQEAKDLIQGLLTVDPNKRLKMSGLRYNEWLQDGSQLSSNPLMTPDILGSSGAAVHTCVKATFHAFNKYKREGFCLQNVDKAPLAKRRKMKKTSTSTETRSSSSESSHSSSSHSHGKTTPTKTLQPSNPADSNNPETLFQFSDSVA
The target is the same in experiment [16]. The note with it: at 1 µM.
The target in experiment [17] is Ribosomal protein S6 kinase alpha-4 (Homo sapiens) (UniProt O75676). The note with it: at 0.1 µM.
The target is the same in experiment [18]. To be noted: at 1 µM.
Experiment [19] deals with Ribosomal protein S6 kinase beta-1 (Homo sapiens) (UniProt P23443). To be noted: at 0.1 µM.
Chain of Ribosomal protein S6 kinase beta-1 (Homo sapiens) (P23443 whole entry, looked up): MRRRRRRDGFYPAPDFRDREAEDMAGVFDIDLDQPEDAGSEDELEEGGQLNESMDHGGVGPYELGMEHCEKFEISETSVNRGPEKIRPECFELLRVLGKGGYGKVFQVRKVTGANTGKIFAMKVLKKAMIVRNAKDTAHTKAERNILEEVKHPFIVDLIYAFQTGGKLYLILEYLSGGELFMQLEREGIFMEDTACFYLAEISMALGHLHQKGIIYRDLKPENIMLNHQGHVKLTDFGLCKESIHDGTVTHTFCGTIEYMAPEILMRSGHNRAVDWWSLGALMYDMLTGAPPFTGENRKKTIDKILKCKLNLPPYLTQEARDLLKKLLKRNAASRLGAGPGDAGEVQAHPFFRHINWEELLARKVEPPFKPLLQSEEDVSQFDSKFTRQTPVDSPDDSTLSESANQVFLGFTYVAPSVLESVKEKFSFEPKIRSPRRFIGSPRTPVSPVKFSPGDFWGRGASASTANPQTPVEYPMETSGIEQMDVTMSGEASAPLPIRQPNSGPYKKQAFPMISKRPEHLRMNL
For experiment [20] the target is unchanged. To be noted: at 1 µM.

Chain of RAC-alpha serine/threonine-protein kinase (Homo sapiens) (P31749 whole entry): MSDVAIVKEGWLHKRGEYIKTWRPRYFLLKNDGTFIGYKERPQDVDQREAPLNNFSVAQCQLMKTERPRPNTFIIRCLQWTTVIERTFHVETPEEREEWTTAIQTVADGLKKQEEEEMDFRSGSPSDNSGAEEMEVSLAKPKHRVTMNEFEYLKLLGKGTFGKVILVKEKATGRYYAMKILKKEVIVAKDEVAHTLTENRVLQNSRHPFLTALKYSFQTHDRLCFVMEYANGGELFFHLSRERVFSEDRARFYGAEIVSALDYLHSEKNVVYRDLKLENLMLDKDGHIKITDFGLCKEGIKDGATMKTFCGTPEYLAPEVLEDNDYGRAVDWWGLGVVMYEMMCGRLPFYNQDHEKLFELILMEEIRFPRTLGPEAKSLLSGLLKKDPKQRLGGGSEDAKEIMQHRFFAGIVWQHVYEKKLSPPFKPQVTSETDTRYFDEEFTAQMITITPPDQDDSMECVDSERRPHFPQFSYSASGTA
Chain of RAC-beta serine/threonine-protein kinase (Homo sapiens) (P31751 whole entry): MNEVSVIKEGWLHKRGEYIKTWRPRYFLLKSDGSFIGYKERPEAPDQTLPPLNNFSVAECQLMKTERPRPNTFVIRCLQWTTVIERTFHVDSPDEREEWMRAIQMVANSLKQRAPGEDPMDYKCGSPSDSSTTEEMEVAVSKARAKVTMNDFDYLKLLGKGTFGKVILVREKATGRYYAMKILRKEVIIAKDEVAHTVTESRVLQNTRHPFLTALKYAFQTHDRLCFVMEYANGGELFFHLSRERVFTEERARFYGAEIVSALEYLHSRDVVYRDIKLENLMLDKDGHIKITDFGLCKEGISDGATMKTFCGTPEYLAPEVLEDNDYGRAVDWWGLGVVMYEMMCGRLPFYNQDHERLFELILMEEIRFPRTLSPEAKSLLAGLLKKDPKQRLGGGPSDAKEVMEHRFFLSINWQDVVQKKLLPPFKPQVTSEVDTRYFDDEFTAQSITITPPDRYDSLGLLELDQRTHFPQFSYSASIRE
Chain of G protein-coupled receptor kinase 6 (Homo sapiens) (P43250 whole entry, looked up): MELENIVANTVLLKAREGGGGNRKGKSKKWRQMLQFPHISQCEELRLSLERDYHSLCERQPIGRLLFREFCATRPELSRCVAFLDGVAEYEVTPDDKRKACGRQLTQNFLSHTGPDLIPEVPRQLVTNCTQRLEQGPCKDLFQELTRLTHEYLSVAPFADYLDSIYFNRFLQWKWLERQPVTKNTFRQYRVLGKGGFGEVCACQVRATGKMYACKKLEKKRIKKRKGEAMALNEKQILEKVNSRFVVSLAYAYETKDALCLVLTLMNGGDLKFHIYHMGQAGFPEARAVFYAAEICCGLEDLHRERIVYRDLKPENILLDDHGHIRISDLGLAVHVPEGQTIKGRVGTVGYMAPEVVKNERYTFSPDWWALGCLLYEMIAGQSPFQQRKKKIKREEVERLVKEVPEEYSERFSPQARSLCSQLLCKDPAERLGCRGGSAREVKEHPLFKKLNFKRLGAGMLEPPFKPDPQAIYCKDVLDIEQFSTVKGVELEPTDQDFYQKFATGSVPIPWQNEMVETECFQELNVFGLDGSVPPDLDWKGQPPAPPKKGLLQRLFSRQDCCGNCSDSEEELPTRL

For `NC(=O)c1cc(-c2ccc(F)cc2)cc(-c2ccncc2)c1N`, the inhibition in [1] is 0.92%; in experiment [2], 1.2%; in experiment [3] it was 1.95%; in [4], 2.01%; in experiment [5], 2.01%; in [6] it was 4.31%. In addition, the inhibition in experiment [7] was 5.99%; in [8], 6.88%; in experiment [9] it was 2.49%; in experiment [10], 11.1%; in experiment [11], -1.04%; in experiment [12], -1.25%. Also, the inhibition was -1.54% in [13]; -2.26% in experiment [14]; 2.2% in experiment [15]; 1.39% in [16]; 2.03% in experiment [17]; 2.52% in experiment [18]. Besides, the inhibition was determined as 1.5% in [19] and 2.24% in [20].
For the compound `Clc1ccc(CNc2nccc(-c3cnn4ncccc34)n2)cc1`, the inhibition is 0.58% in experiment [1]; 0.44% in experiment [2]; 0.17% in experiment [3]; -0.27% in experiment [4]; 2.1% in [5]; 1.14% in experiment [6]. Besides, the inhibition in experiment [7] is 5.42%; in experiment [8], 1.78%; in [9] it was 1.36%; in [10], -5.11%; in experiment [11], 0%; in experiment [12] it was 2.46%. Further, the inhibition in [13] was -1.16%; in experiment [14], 0.3%; in [15], 6.95%; in experiment [16], 7.87%; in [17], 1.14%; in experiment [18] it was 1.71%. Besides, the inhibition in [19] amounted to 1.82%; in experiment [20], 2.04%.
For the compound `CNC(=O)c1cncc(/C=C/c2c(C)cccc2C)c1`, the inhibition is -2.43% in experiment [1]; -2.92% in experiment [2]; -3.43% in experiment [3]; -4.29% in experiment [4]; -2.01% in [5]; -2.42% in experiment [6]. For the same compound, the inhibition in [7] is 4.6%; in experiment [8] it was -0.29%; in experiment [9], 1.47%; in experiment [10], -7.66%; in experiment [11] it was 1.09%; in [12], 4.17%. In addition, the inhibition was -0.27% in experiment [13]; -0.99% in experiment [14]; -1.22% in [15]; -0.95% in experiment [16]; 1.35% in experiment [17]; 1.5% in experiment [18]. Further, the inhibition in [19] was 2.04%; in experiment [20], 0.86%.
As to `O=C(Nc1n[nH]c2nc(-c3ccco3)ccc12)C1CC1`, the inhibition was -0.33% in [1]; 0.8% in [2]; 0.45% in experiment [3]; 0.89% in experiment [4]; 0.35% in experiment [5]; 0.8% in experiment [6]. Further, the inhibition was 1.97% in experiment [7]; -2.2% in [8]; -1.29% in experiment [9]; -7.98% in experiment [10]; -0.04% in experiment [11]; -0.15% in experiment [12]. Moreover, the inhibition worked out at 0.63% in experiment [13]; 3.54% in experiment [14]; 6.97% in [15]; 8.4% in experiment [16]; 1.68% in experiment [17]; 3.29% in experiment [18]. Also, the inhibition in experiment [19] turned out to be 1.44%; in [20], 2.43%.
Turning to `C#Cc1cccc(Nc2ncnc3ccc(OCCCCNCCS(C)(=O)=O)cc23)c1`, the inhibition in experiment [1] is -2.83%; in experiment [2], -3.06%; in experiment [3], -0.89%; in experiment [4], -2.09%; in experiment [5], -1.57%; in [6], -0.78%. Besides, the inhibition is 7.52% in [7]; 6.6% in experiment [8]; 4.84% in [9]; 8.97% in experiment [10]; -0.05% in experiment [11]; 7.35% in [12]. In addition, the inhibition in experiment [13] is 0.55%; in experiment [14] it was 1.44%; in experiment [15] it was 2.74%; in experiment [16], 1.8%; in experiment [17], 3.12%; in [18], 3.4%. Also, the inhibition in experiment [19] was 2.59%; in [20], 3.29%.
On to `CCc1cccc(CC)c1/C=C/c1cncc(C(=O)NC)c1`, for which the inhibition was found to be 0.7% in [1]; 0.8% in experiment [2]; 2.06% in experiment [3]; 1.3% in experiment [4]; 2.25% in experiment [5]; 1.32% in experiment [6]. In addition, the inhibition in [7] was -2.11%; in experiment [8], -0.96%; in experiment [9], 1.2%; in experiment [10], -8.54%; in [11], 0.02%; in experiment [12], 0.07%. Also, the inhibition amounted to 0.83% in experiment [13]; 1.46% in experiment [14]; 3.05% in experiment [15]; 2.79% in [16]; 0.51% in [17]; 2.52% in [18]. Further, the figures for the inhibition in experiment [19] and in experiment [20] were 1.3% and 0.41%, respectively.
In the case of `COC(=O)Nc1nc2ccc(Sc3ccc(NC(=O)Nc4cc(C(F)(F)F)ccc4F)cc3)cc2[nH]1`, the inhibition was 0.65% in experiment [1]; 0.76% in experiment [2]; -0.16% in [3]; -0.51% in [4]; 0.73% in experiment [5]; 0.99% in experiment [6]. Moreover, the inhibition in [7] was 2.62%; in [8], -0.1%; in [9], -0.34%; in experiment [10] it was -6.83%; in experiment [11] it was 0.78%; in [12], 0.4%. The inhibition is -0.23% in experiment [13]; -1% in [14]; 1.97% in experiment [15]; 2.08% in experiment [16]; 0.7% in experiment [17]; 0.37% in experiment [18]. For the same compound, the inhibition worked out at 78.2% in experiment [19] and 7.6% in experiment [20].
